Data published in PubChem BioAssay AID933 (National Center for Advancing Translational Sciences (NCATS), 2007).
Inconclusive results are not listed. Entries that show only a call come without a potency. Unmarked numbers belong to inactive results. The source made the active and inactive calls. Calls come from the whole dose curve; as a rule, active = well fitted activation curve with a large enough effect in the signal ratio, with a control signal flat; inconclusive = small, poorly fitted or top-dose-only effect, or a change in a side signal; inactive = flat fitted curve, though single readings scatter; the % refers to the signal ratio.

molecular target: Thyrotropin receptor (Homo sapiens) (UniProt P16473); test: Secondary Concentration-Response Assay for Agonists of the Thyroid Stimulating Hormone Receptor: HTRF Activity Detection; details: HEK293-TSHR cells, cAMP HTRF ratio, 30 min; series mostly up to 91.7 µM;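 for activation: HEK 293 cells stably expressing human TSHR with RO 20-1724 phosphodiesterase inhibitor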
Text: NIH Chemical Genomics Center [NCGC]
NIH Molecular Libraries Screening Centers Network [MLSCN]
PI Name: Dr. Marvin Gershengorn, NIH
Confirmation of Thyroid Stimulating Hormone Receptor Agonists
TSH is an alpha/beta heterodimeric glycoprotein hormone secreted from the anterior pituitary gland which belongs to the glycoprotein hormone family. The actions of TSH are mediated by a seven-transmembrane receptor, which upon TSH binding couples preferentially to the G-alpha (s) protein (Gs), resulting in activation of adenylate cyclase and increase in cyclic adenosine 3', 5' monophosphate (cAMP). The TSH receptor (THSR) is mainly expressed in thyroid follicular cells and regulates their growth and function. Recombinant TSH is used to activate TSHR in patients with thyroid cancer receiving thyroid hormone suppression therapy and to screen for residual tumor after surgery, but it is expensive and must be administered intramuscularly. An orally active small molecule TSHR agonist would serve as an invaluable research tool for studying TSHR pharmacology and physiology, and would have multiple advantages in therapeutic settings. However, no selective small molecule agonist of the TSH receptor exists, and no small molecule screen for TSHR agonists has ever been reported.
A confirmatory assay of putative TSHR agonists was conducted on a different TSHR transfected HEK 293 cell line, using an orthogonal detection technology to measure cAMP stimulation: antibody-based Homogeneous Time Resolved Fluorescence (HTRF).
NCGC Assay Protocol Summary:
Homogeneous Time Resolved Fluorescence (HTRF) cAMP Assay. HEK 293 cells stably transfected with a vector containing the TSHR and maintained under hygromycin selection were obtained from the laboratory of Dr. Marvin Gershengorn. Compounds were assayed using a HTRF cAMP detection kit (Cisbio) on the TSHR transfected cell line. Briefly, 750 cells were plated in 2.5 ul/well of complete media (DMEM containing 10 % FCS, and 100 uM RO 20-1724) in 1536 well solid bottom white plates and 23 nl/well compound in DMSO solution or controls was added. Following 30 minute incubation at room temperature, 2.5 ul/well of labeled d2 cAMP and 2.5 ul/well of anti-cAMP antibody (both diluted 1:20 in lysis buffer) were added to each well using a flying reagent dispenser (Aurora Discovery, San Diego) . Plates were measured using the Envision plate reader (PerkinElmer, Boston, MA) with excitation at 330 nm and emissions of 615 nm and 660 nm.
Keywords: Thyroid-stimulating hormone TSH, TSHR, TSHR agonist, quantitative high throughput screening, qHTS, HTS, probe identification, CNG, cAMP, cyclic nucleotide gated ion channel PubChem
Potency is the fitted concentration of half-maximal effect.

Sequence of Thyrotropin receptor (Homo sapiens) (P16473 whole entry, looked up): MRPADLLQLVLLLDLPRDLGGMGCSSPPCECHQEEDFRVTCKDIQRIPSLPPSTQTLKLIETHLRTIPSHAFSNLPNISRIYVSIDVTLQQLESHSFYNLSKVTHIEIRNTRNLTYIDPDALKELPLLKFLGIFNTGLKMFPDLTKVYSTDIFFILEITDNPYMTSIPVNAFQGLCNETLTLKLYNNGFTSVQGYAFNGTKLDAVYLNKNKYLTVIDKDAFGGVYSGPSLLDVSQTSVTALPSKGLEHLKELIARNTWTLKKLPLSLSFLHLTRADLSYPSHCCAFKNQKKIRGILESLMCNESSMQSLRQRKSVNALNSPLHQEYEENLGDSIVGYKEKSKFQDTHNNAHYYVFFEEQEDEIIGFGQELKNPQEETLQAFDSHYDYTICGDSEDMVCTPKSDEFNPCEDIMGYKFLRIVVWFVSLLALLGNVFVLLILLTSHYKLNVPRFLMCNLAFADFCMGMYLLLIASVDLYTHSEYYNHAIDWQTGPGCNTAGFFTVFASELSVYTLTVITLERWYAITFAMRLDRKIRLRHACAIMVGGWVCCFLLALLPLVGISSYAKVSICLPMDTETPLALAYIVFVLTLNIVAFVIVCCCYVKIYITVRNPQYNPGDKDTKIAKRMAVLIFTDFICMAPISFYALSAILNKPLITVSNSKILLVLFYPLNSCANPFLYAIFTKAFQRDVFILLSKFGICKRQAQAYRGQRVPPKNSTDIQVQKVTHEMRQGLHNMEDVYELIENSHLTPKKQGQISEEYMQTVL

Q: Which Potency does the source give for COc1ccc(C2Nc3ccccc3C(=O)N2Cc2ccc(C(C)(C)C)cc2)cc1COc1ccc(NC(C)=O)cc1 (stereo not given) here?
A: inactive

Q: How did the activation turn out when Cc1cc(C)n(S(=O)(=O)c2cc(C(=O)O)c(Cl)cc2Cl)n1 was run?
A: -0.754% [at 0.00035 µM]

Q: How did the Potency turn out when COc1ccc(C2=Nn3c(nnc3-c3ccccc3OC)SC2)cc1OC was run?
A: inactive

Q: COc1ccc2c(c1OC)C(=O)N1c3ccccc3C(=O)N(c3ccccc3)C21 (stereo not given) was tested. Which Potency did it give?
A: inactive

Q: How did the Potency turn out when COc1ccc(O)c(C2Nc3ccccc3C(=O)N2Cc2ccccc2)c1 (stereo not given) was run?
A: inactive

Q: Which activation does the source give for Cc1ccccc1NC(=O)CSc1nnc(-c2ccoc2C)n1CCc1ccccc1 here?
A: -0.0378% [at 0.00035 µM]

Q: How did the Potency turn out when O=C1c2ccccc2NC(c2ccccc2OCc2ccccc2)N1Cc1ccco1 (stereo not given) was run?
A: inactive

Q: How did the activation turn out when O=C(CN(c1ccc2c(c1)OCCO2)S(=O)(=O)c1ccccc1)NCc1ccco1 was run?
A: -0.333% [at 0.00035 µM]

Q: How did the Potency turn out when O=C1c2ccccc2NC(c2ccccc2)N1Cc1ccco1 (stereo not given) was run?
A: inactive

Q: COc1ccc(CN(Cc2ccccc2)C(=O)CN2CCN(C)CC2)cc1COc1ccc(NC(C)=O)cc1 was tested. Which Potency did it give?
A: inactive

Q: With O=C1C2C3CCCC3=C3CCCC3C2C(=O)N1c1cccc(Cl)c1 (stereo not given) as the compound, how does the Potency read?
A: inactive

Q: Which Potency does the source give for COc1ccc(N2C(=O)c3ccccc3NC2c2ccc(OC)c(COc3ccc(NC(C)=O)cc3)c2)cc1 (stereo not given) here?
A: inactive

Q: How did the Potency turn out when NC(=O)c1nsc(C(=O)N(CC(=O)NC2CCCC2)Cc2ccc3c(c2)OCO3)c1N was run?
A: inactive

Q: With COc1ccc(C2Cc3ccccc3C(=O)N2Cc2ccccc2)cc1COc1ccc(NC(C)=O)cc1 (stereo not given) as the compound, how does the Potency read?
A: 10 µM (active)

Q: How did the Potency turn out when CC(=O)Nc1ccc(OCc2cccc(C3Nc4ccccc4C(=O)N3Cc3ccco3)c2)cc1 (stereo not given) was run?
A: inactive

Q: Which Potency does the source give for COc1ccc(C2Nc3ccccc3C(=O)N2Cc2ccccc2)cc1COc1cccc(C(F)(F)F)c1 (stereo not given) here?
A: inactive

Q: With O=C(CSc1nc2scc(-c3ccco3)c2c(=O)n1-c1ccccc1)N1CCOCC1 as the compound, how does the activation read?
A: -0.79% [at 0.00035 µM]

Q: With COc1ccc(C2Nc3ccccc3C(=O)N2Cc2ccccc2)cc1COc1cccc(Cl)c1 (stereo not given) as the compound, how does the Potency read?
A: inactive

Q: Which Potency does the source give for COc1ccc(C2Nc3ccccc3C(=O)N2Cc2ccccc2)cc1COc1ccc([N+](=O)[O-])cc1 (stereo not given) here?
A: inactive

Q: COc1ccc(C2Nc3ccccc3C(=O)N2Cc2ccco2)cc1CN1C(=O)c2ccccc2C1=O (stereo not given) was tested. Which Potency did it give?
A: inactive

Q: With COc1ccc(CN(Cc2ccccc2)C(=O)c2ccc(NC(C)=O)cc2)cc1COc1ccc(NC(C)=O)cc1 as the compound, how does the Potency read?
A: inactive

Q: With COc1ccc(C2Nc3ccccc3C(=O)N2c2ccc(C)cc2)cc1Cn1nc(C)c([N+](=O)[O-])c1C (stereo not given) as the compound, how does the Potency read?
A: inactive

Q: Which Potency does the source give for COc1ccc(C2Nc3ccccc3C(=O)N2CC(C)(C)C)cc1COc1ccc(NC(C)=O)cc1 (stereo not given) here?
A: inactive

Q: Which Potency does the source give for O=C1C2C3CCCC3=C3CCCC3C2C(=O)N1c1ccccc1Cl (stereo not given) here?
A: inactive

Q: CCOC(=O)N1CCC(NC(=O)c2ccc(CNS(=O)(=O)c3ccc(F)cc3)cc2)CC1 was tested. Which activation did it give?
A: 0.984% [at 0.00035 µM]

Q: COc1ccc(C2Nc3ccccc3C(=O)N2Cc2ccccc2)cc1Cn1nnc2ccccc21 (stereo not given) was tested. Which Potency did it give?
A: inactive

Q: For COc1ccc(C2Nc3ccccc3C(=O)N2c2ccccc2)cc1COc1ccc(NC(C)=O)cc1 (stereo not given), which Potency is on record?
A: inactive

Q: Which Potency does the source give for Nc1ccccc1C(=O)NCc1ccco1 here?
A: inactive

Q: How did the Potency turn out when COc1ccc(C(=O)O)cc1COc1ccc(NC(C)=O)cc1 was run?
A: inactive

Q: With O=C1c2ccccc2NC(c2ccc(Cl)cc2Cl)N1Cc1ccccc1 (stereo not given) as the compound, how does the Potency read?
A: inactive

Q: With O=C1c2ccccc2NC(c2ccc3c(c2)OCCO3)N1c1ccc2c(c1)OCCO2 (stereo not given) as the compound, how does the Potency read?
A: inactive

Q: Which Potency does the source give for COc1cc(C2Nc3ccccc3C(=O)N2Cc2ccccc2)ccc1OCc1ccc(NC(C)=O)cc1 (stereo not given) here?
A: inactive

Q: For CSc1nc(NC(C)(C)C)nc(Oc2ccc(=O)[nH]n2)n1, which activation is on record?
A: -0.106% [at 0.00035 µM]

Q: Which Potency does the source give for COc1ccc(C2Nc3cccc(O)c3C(=O)N2Cc2ccccc2)cc1COc1ccc(NC(C)=O)cc1 (stereo not given) here?
A: 7.94 µM (active)

Q: Which activation does the source give for COCCNC(=O)C(c1ccccc1)N(Cc1cccs1)C(=O)Cn1nnc2ccccc21 (stereo not given) here?
A: -0.712% [at 0.00035 µM]

Q: Which Potency does the source give for COc1ccc(CN(Cc2ccccc2)C(=O)C2CC2)cc1COc1ccc(NC(C)=O)cc1 here?
A: 15.8 µM (active)

Q: How did the Potency turn out when COc1ccc(N2C(=O)c3ccccc3NC2c2ccc(OC)c(CSc3ccccn3)c2)cc1 (stereo not given) was run?
A: inactive

Q: For COc1ccc(CN(Cc2ccccc2)C(=O)c2ccc(O)cc2)cc1COc1ccc(NC(C)=O)cc1, which Potency is on record?
A: 28.2 µM (active)

Q: COc1ccc(C2Nc3ccccc3C(=O)N2Cc2ccco2)cc1COc1ccc([N+](=O)[O-])c(C)c1 (stereo not given) was tested. Which Potency did it give?
A: inactive

Q: With COc1cccc(C(c2nnnn2Cc2ccccc2)N2CCN(C(=O)c3ccco3)CC2)c1OC (stereo not given) as the compound, how does the activation read?
A: 0.497% [at 0.00035 µM]
